Source: PubChem (National Center for Advancing Translational Sciences (NCATS))
Pf Dd2 growth – qHTS Primary assay for Inhibitors of Plasmodium falciparum Dd2 growth in vitro; P. falciparum Dd2 growth, SYBR Green, 72 h; Potency, µM (titrated, usually from 28.9 µM), for the others: at the top dose activity, negative = inhibition, most hits filed as inhibitors; 120,000 tested, 4.3% active; active = well fitted inhibition curve with a large enough effect;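 note: plate controls were DMSO vehicle for no effect and reference drug for full effect; nearly all actives have a fitted effect of over 65% in size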
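Readout: SYBR Green fluorescence, 485 nm excitation, 535 nm emission, after ~16 h lysis at 37C. Before that, Dd2-infected red cells (2.5% hematocrit) grew 72 h with compound, 29 uM top final concentration.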
The depositor's hits bear a star; i = inactive; [ ] = another dose, or the depositor's remark. Many of the other results were omitted from the sample, so hits are more common in it than they were. Potency is the fitted concentration of half-maximal effect.

SMILES	Pf Dd2 growth
CCOC(=O)c1ccc(N2CC3=C(C2=O)C(c2ccc(OC)cc2)NC(=O)N3C)cc1 (stereo not given)	44%
CCN(Cc1ccncc1)C(=O)CCC[C@@H]1[C@H]2CCCN3CCC[C@@H](CN1Cc1cccnc1)[C@@H]23	i
CC(C)(C)C(Cn1ccnc1)NC(=O)c1cc(COc2ccc3c(c2)CCCC3)on1 (stereo not given)	8.9µM*
COCCOC1CN(C2CCN(C(=O)NC(C)(C)C)CC2)C12CCCCC2 (stereo not given)	-23%
Cc1cc(C)n(C)c(=O)c1C(=O)NC1CCCc2nc(-c3ccccc3)ncc21 (stereo not given)	8%
O=C(NC[C@H]1OC[C@@H](N(Cc2ncc[nH]2)Cc2ncc[nH]2)[C@@H]1O)c1ccccc1	-20%[44.1 µM]
CCNc1ncnc2sc3c(c12)CCN(Cc1ccncc1)C3	13µM*
CCOC(=O)C1CCN(C(=O)C2CCN(C3=NS(=O)(=O)C(c4ccc(C)c(C)c4)=C3C)CC2)CC1	4µM*
COc1cccc(CN2CCc3nc(C(=O)Nc4nc(C)cs4)oc3CC2)c1	-25%[44.1 µM]
CCS(=O)(=O)N1CCC(N2C(=O)C3(CCCC3)C2c2ccccc2)CC1 (stereo not given)	i
CN1[C@@H](CCC(=O)N2CCN(c3ccccn3)CC2)CNC(=O)[C@@H]2[C@H]1CCN2Cc1cccs1	-16%
CSc1nccc(-c2ccccc2CO)n1	-11%
Cc1ncccc1C(=O)N1CCC(N2C(=O)C3(CCCC3)C2c2ccccc2)CC1 (stereo not given)	i
O=C1C(N2CCN(S(=O)(=O)c3cccc(F)c3)CC2)CCN1Cc1cccnc1 (stereo not given)	28%
COc1ccc(-c2cnc3[nH]cc(CC(=O)NCCN(C)C)c3c2)cc1	i
Cc1noc(C)c1CCC(=O)NC1CC(c2cc(=O)[nH]c(C3CC3)n2)C1 (stereo not given)	0%
Clc1ccc(CSc2nc(NCCc3ccccc3)c3ccccc3n2)cc1	10µM*
CN1C(=O)Cc2cc(S(=O)(=O)N3CCN(c4ccc(Cl)cc4)CC3)ccc21	-1%
O=C(c1ccc[n+]([O-])c1)N1CCOC(CC(c2ccccc2)c2ccccc2)C1 (stereo not given)	-23%
COCc1cc(=O)n(CC(=O)Nc2cccc(C(F)(F)F)c2)c(N2CCOCC2)n1	i
Cc1cc(CN2CCC3(C2)NC(=O)c2ccccc2O3)no1 (stereo not given)	-18%[44.1 µM]
O=C(NCCCN1CCN(c2ccccc2F)CC1)c1ccc2nc(CCc3ccccc3)oc2c1	11µM*
NC(=O)Cc1c[nH]c2ncc(-c3cccc(F)c3)cc12	-22%[44.1 µM]
CCOc1ccc(CN2CCc3nc(Nc4ccc(OC)cc4OC)ncc3C2)cc1	i
O=C(Nc1ccc2c(c1)N(C1CCCC1)C(=O)c1ccccc1S2)c1ccccc1	3%
SMILES	Pf Dd2 growth
COc1ccc(CNC(=O)C(=O)Nc2ccc(OC)cc2OC)cc1	5.6µM*
CCC1CN(Cc2cn(-c3ccccc3C)nc2-c2ccc(OC)c(F)c2)CCO1 (stereo not given)	11µM*
COc1ccc(C(=O)/C=C/c2cn(CC(O)CN(CC(C)C)CC(C)C)c3ccccc23)cc1 (stereo not given)	3.2µM*
CCCNC(=O)O[C@@H]1CC[C@]2(C)C(CC[C@@H](O)[C@H]2CC(=O)NCc2ccc3c(c2)OCO3)[C@]1(C)CO (stereo not given in full)	-18%
CSc1ccc(NC(=O)c2cc3c(s2)CN(C2CC2)C3)cc1	10µM*
O=C(Cn1cccn1)N1C[C@@H](COCC2CC2)[C@H](c2ccncc2)C1	i
C#CCNC(=O)[C@H]1C[C@@H](O)[C@H](O)[C@@H]2N=C(Nc3cccc(C(F)(F)F)c3)S[C@@H]21	i
Cc1ccc(C(C)NC(=O)c2cc(COc3ccccc3)[nH]n2)c(C)c1 (stereo not given)	i
COc1ccc(N2CCN(CCCNC(=O)c3cc(Nc4ccccc4OC)nc4ccccc34)CC2)cc1	-16%
Cc1nc(-c2ccccc2)cc([C@H]2CN3CC[C@H]2C[C@@H]3CNC(=O)c2ccco2)n1	i
CCCN(Cc1ccncc1)C(=O)c1cnc(-c2ccccn2)[nH]c1=O	13µM*
COc1cccc(C(=O)N[C@@H]2CN(S(C)(=O)=O)C[C@H]2CN(C)C)c1	-3%
CC(C)CN1C(=O)c2ccccc2C(C(=O)NC(C)C)C12CCCCC2 (stereo not given)	2%
CCOc1ccc(C2CC(=O)c3c([nH]c(C(=O)OC4CCC(C)CC4)c3C)C2)cc1 (stereo not given)	-8%
CN(C)C(=O)N1CCC(c2nc(C3CCOC3)n[nH]2)CC1 (stereo not given)	-4%
Cc1ccc(-c2nc(CN3C(=O)CN=C(c4ccccc4Cl)c4cc(Cl)ccc43)c(C)o2)cc1	11µM*
COc1cccc([S+](=O)([O-])N2CCC3(CC2)NC(=O)c2ccccc2O3)c1	i
CCNC(=O)Cn1c(-c2cccs2)cc2ccccc21	10%
CN(C)C(=O)CCC1CCN(S(=O)(=O)c2cccc(F)c2)CC1	i
O=C(NCC1CCOCC1)c1ccco1	11%
Cc1nc(C(=O)N2CCC3(CCC(=O)N(CCc4cnc[nH]4)C3)CC2)cs1	29%
O=C(CN1C(=O)CNC1=O)NC1CCCN(Cc2ccccn2)C1 (stereo not given)	-3%
CCOC(=O)c1sc(N2C(=O)c3oc4ccc(F)cc4c(=O)c3C2c2cccc(OC)c2)nc1C (stereo not given)	-32%
OC1CCOC2(CCN(Cc3ccc[nH]3)CC2)C1 (stereo not given)	5%
Cc1ncc(CO)c2c1Oc1nc(-c3ccccc3Cl)nc(SCc3ccccc3F)c1C2	4.5µM*
SMILES	Pf Dd2 growth
O=C(CCc1ccc(O)cc1)N[C@H]1CC[C@H](Nc2nccc(-c3cccnc3)n2)C1	11µM*
COc1ccc(OC)c(CN2CCN(S(=O)(=O)c3ccccc3)CC2)c1	i
CN(Cc1cccc(C(F)(F)F)c1)C(=O)C1(C)CCOCC1	10%
CN(C)c1ccc(CN2CC[C@H](c3nnc(-c4ccco4)o3)C2)cc1	i
O=C(c1ccc2c(c1)N(Cc1ccccc1)C(=O)c1ccccc1S2(=O)=O)N1CCCCCC1	4µM*
Cc1ccc(S(=O)(=O)N2CCN(C3CCN(CCC(C)C)C3=O)CC2)cc1Cl (stereo not given)	4µM*
COc1ccc(S(=O)(=O)N2CCC3(CC2)CC(CC(=O)N2CCCC2)CCO3)cc1 (stereo not given)	i
CN(C)Cc1ccc(-c2ccc(CO)cc2CO)cc1	-26%
CN(C)c1nsc(N2CCC3(CC2)C(C(=O)O)CC(=O)N3C)n1 (stereo not given)	0%
CNC(=O)[C@@H]1CN(C(=O)c2ccoc2C)C[C@H]1c1nc(C)no1	i
COCCN1C(=O)c2ccccc2C(C(=O)NCC(C)C)C12CCCC2 (stereo not given)	1%
CN1CCCCCCN(C(=O)c2ccnn2C)[C@H]2CCC[C@H]2C1=O	2%
Cc1c(NC(=O)c2ccco2)cccc1C(=O)N1CCn2nc(C(=O)O)cc2C1	-9%
Cc1ccc(NC(=O)N2CCC(CCNC(=O)CCCc3ccccc3)CC2)cc1	i
